Drawing on PubChem BioAssay (EPA / NIEHS), this text covers outcome and AC50 for 40 compounds.

The source made the active and inactive calls. Rule for the calls: active = hit-call score of the fitted dose curve at least 0.9, where 1 is the maximum; inactive = score below 0.9.

Myc proto-oncogene protein (Homo sapiens), sequence (P01106 whole entry, looked up): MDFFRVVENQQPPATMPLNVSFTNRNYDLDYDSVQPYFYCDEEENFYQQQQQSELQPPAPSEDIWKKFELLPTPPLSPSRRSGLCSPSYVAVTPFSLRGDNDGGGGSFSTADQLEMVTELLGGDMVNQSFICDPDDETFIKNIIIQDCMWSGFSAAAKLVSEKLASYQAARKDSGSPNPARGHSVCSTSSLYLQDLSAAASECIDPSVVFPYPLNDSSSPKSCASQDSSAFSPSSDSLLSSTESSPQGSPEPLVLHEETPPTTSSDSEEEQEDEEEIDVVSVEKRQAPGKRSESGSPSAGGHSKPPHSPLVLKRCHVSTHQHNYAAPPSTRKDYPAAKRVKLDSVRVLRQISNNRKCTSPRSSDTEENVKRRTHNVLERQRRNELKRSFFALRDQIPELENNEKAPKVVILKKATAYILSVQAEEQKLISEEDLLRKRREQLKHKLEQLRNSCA

The target of the test is Myc proto-oncogene protein (Homo sapiens) (UniProt P01106). As to the kind of experiment: ATG_Myc_CIS: Attagene CIS-FACTORIAL HepG2 Assay for human Myelocytomatosis (Myc) Proto-Oncogene Transcription Factor (AID 2282990). The note with it: HepG2, Attagene cis-reporter transcription factor activity; actives raise or lower the signal. The method, then:
ATG_CIS is a cell-based, multiplexed-readout assay that uses HepG2, a human liver cell line, with measurements taken at 24 hours after chemical dosing in a 24-well plate.ATG_Myc_CIS is one of 52 assay component(s) measured or calculated from the ATG_CIS assay. It is designed to make measurements of mRNA induction, a form of inducible reporter, as detected with fluorescence intensity signals by Reverse transcription polymerase chain reaction (RT-PCR) and Capillary electrophoresis technology.Data from the assay component ATG_Myc_CIS was analyzed into 1 assay endpoint. This assay endpoint, ATG_Myc_CIS, was analyzed with bidirectional fitting relative to DMSO as the negative control and baseline of activity. Using a type of inducible reporter, measures of mRNA for gain or loss-of-signal activity can be used to understand the reporter gene at the transcription factor-level as they relate to the gene MYC. Furthermore, this assay endpoint can be referred to as a primary readout, because this assay has produced multiple assay endpoints where this one serves a reporter gene function. To generalize the intended target to other relatable targets, this assay endpoint is annotated to the dna binding intended target family, where the subfamily is basic helix-loop-helix leucine zipper.
Human liver HepG2 cells are transiently transfected with multiple reporter transcription units (MRTUs) in 6-well plates using FuGene 6 reagent (Roche; 3 ml FuGene/1 mg DNA). The MRTU constructs are regulated by a cis-regulating element (promoter). […] A major difference between the CIS and TRANS system is that in CIS activities of endogenous TFs are measured, whereas the TRANS assay evaluates changes in activities of exogenous, chimeric NR-Gal4 proteins. […] At the end of 24 hour incubation, total RNA was isolated using TriZol reagent (Invitrogen). The isolated RNA is then reverse-transcribed using oligo(dT) primer and Mo-MLV reverse transcriptase (Invitrogen) with DNAse I (Ambion) treatment for 30 min. The one-tenth of the produced cDNA was amplified by PCR using Taq DNA polymerase (Invitrogen) and two reporter sequence-specific primers. The PCR products were fluorescently labeled by primer extension with 6-arboxyfluorescein (6-FAM) 5'-labeled reporter sequence-specific primer (2 min at 95 C, 20 s at 68 C and 10 min at 72 C) and these products were digested with 5U of HpaI (New England Biolabs) for 2h at 37 C. The fragments were purified using Qiaquick PCR columns (Qiagen), analyzed on an ABI 3130xL genetic analyzer (Applied Biosystems) with peak positions identified by using a set of X-rhodamine (ROX)-labeled MapMarker1000 molecular weight standards (BioVentures). The raw capillary electrophoresis data was processed using Attagraph software (Attagene).
As to `CCCC(O)C(O)CO` (stereo not given), the call was inactive.
Still for that read-out and setting: with `C=CC(C)(O)CCC=C(C)C` (stereo not given) the entry was “inactive”.
Still for that read-out and setting: the value for `COc1ccccc1[N+](=O)[O-]` was “inactive”.
On the same count and under the same terms, with `C=C[Si]1(C)O[Si](C)(C=C)O[Si](C)(C=C)O[Si](C)(C=C)O1` (stereo not given) the entry was “inactive”; with `C[C@H]1C[C@@H](O)CC(C)(C)C1`, “inactive”; with `CCCCCCCCCC(C)C=O` (stereo not given), “inactive”.
In the case of `C=C(C)[C@@H]1CC=C(C)C(=O)C1`, the outcome was inactive.
For the compound `O=c1c(O)c(-c2ccc(O)cc2)oc2cc(O)cc(O)c12`, the result was inactive.
`CCOc1ccc(NC(=O)CC(C)O)cc1` (stereo not given): the result was inactive.
Still for that read-out and setting: the value for `OC[C@H]1O[C@@H](Oc2ccc(O)cc2)[C@H](O)[C@@H](O)[C@@H]1O` was “inactive”.
The same measure, in the same setting: with `O=[N+]([O-])c1cccc(Cl)c1` the entry was “inactive”.
By AC50 is commonly meant the concentration at which the activity in the assay is half-maximal. On to `CCCOC(=O)c1c(Cl)c(Cl)c(Cl)c(Cl)c1C(=O)OCCC`, for which the half-maximal activity concentration (AC50) is 100 µM (active).
For the compound `C=CC(=O)OCCC#N`, the result was inactive.
The same measure, in the same setting: with `CCC(C)=O` the entry was “inactive”; with `Cc1cc(CCC(=O)OCCOCCOCCOC(=O)CCc2cc(C)c(O)c(C(C)(C)C)c2)cc(C(C)(C)C)c1O`, “inactive”.
Still for that read-out and setting: the value for `CCc1ccc(O)c(OC)c1` was “inactive”; that for `CC(C)=CCCC(C)CC(=O)O` (stereo not given) was “inactive”.
Regarding `Oc1c(Cl)cc(Cl)c(Cl)c1Cc1c(O)c(Cl)cc(Cl)c1Cl`, the AC50 is 4.41 µM (active).
On to `C=CC(=O)OCCCC`, for which the compound was called inactive.
Same read-out and setting: with `O=C1CCCC=CCCCCCCCCCC1` the entry was “inactive”.
Turning to `C[C@@H]1CCN(C(=O)[C@H](CCCN=C(N)N)NS(=O)(=O)c2cccc3c2NC[C@H](C)C3)[C@@H](C(=O)O)C1`, the compound was called inactive.
Turning to `N#Cc1ccc(CC(=O)c2cccc(C(F)(F)F)c2)cc1`, the concentration at half-maximal activity (AC50) was 158 µM (active).
As for `C1CCOC1`, the call was inactive.
Still for that read-out and setting: the value for `CCC(=O)OCCOc1ccccc1` was “inactive”.
Same read-out and setting: with `CCOCCOCCOCC` the entry was “inactive”.
The same measure, in the same setting: with `CCN(CC)C(=O)N(CC)CC` the entry was “inactive”; with `Cc1ccc(N)c(S(=O)(=O)O)c1`, “inactive”; with `CCCCCCC(C)Nc1ccc(Nc2ccccc2)cc1` (stereo not given), “inactive”.
On to `C=CCCC(=O)/C=C/C1C(C)=CCCC1(C)C` (stereo not given), for which the call was inactive.
In the case of `COc1ccc(N)c([N+](=O)[O-])c1`, the result was inactive.
On the same count and under the same terms, with `O=C(Nc1ccc2c(O)c(N=Nc3ccc(N=Nc4ccc(S(=O)(=O)O)cc4)cc3)c(S(=O)(=O)O)cc2c1)c1ccccc1` the entry was “inactive”; with `CC1CCC(C(C)C)C(O)C1` (stereo not given), “inactive”; with `O=C(O)CCCCCCCCCCCC(=O)O`, “inactive”.
The same measure, in the same setting: the value for `C1=CC2C3C=CC(C3)C2C1` (stereo not given) was “inactive”.
Still for that read-out and setting: the value for `CCCCCCCCCCCC(=O)OCC(O)CO` (stereo not given) was “inactive”.
Take `CCCCCCCCCCCCS(=O)(=O)Cl`: the compound was classed as inactive.
`C=COCCOCCOC=C`: the call was inactive.
On the same count and under the same terms, with `CC(C)(C)CC(C)(C)c1ccc(OCCOCC[N+](C)(C)Cc2ccccc2)cc1` the entry was “inactive”; with `C=C(CC(=O)O)C(=O)O`, “inactive”; with `CCOC(=O)C1OC1c1ccccc1` (stereo not given), “inactive”.
